The campaign covered roughly 53,000 sequences. About 3,700 (7%) were called active. This is one part of a sample in which actives are shown more often than they occur.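 How the source made its calls: active means gene knockdowns whose robust z-score for IL-1 alpha signal is at least 2 or at most -2, so actives lie on both sides; inactive means the rest.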

This assay can be described thus: Components of the Cytosolic LPS Sensing Pathway: Gene Identification via Genome-wide siRNA Screen.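 Further: robust z of the log signal after scaling to non-targeting control siRNA wells of the plate.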 Conditions: RAW264.7 macrophages, IL-1a HTRF, actives lie on both sides, screened at 100 nM (by protocol), cells primed 5 h with Pam3CSK4 first. The procedure, abridged: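 IL-1a HTRF of supernatants after 24 hour LipidA transfection of Pam3CSK4-primed (5 hours) RAW264.7 cells, 48h post-siRNA transfection (100 nM). Scores: percent of plate negative-control median, then log-based robust z-score.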
Take GGAAUUGUAGAAAGUGUUGTT against Adh4: the z-score was 1.66 (inactive).

Take GGUGGUUACACAAGGAACATT against Phgdh: the z-score is -0.314 (inactive).

With GGGUUCAUAUGUUUUGGAUTT against C130050O18Rik, the z-score was 1.38 (inactive).

Turning to GGAAAAAUGGUCUGUAAAATT against Adck2, the z-score is 0.508 (inactive).

Consider GCCGGGACCAUGAUUAUAGTT against Rbm10, for which the z-score is 2.7 (active).

As for GGCGAACACCAUGAAAAGGTT against Lin7b, the z-score is 0.794 (inactive).

In the case of GGCUGCUACUUCAGACAGCTT against Pou6f2, the z-score was -0.163 (inactive).

On to GGACUUCAUAUUAGCAUGUTT against Plbd2, for which the z-score was -1.27 (inactive).

In the case of GGCAAAAUCUCAUCAGUCCTT against Iqcc, the z-score was -0.131 (inactive).

With GACUAUGUGGUCUACUCGUTT against Drd4, the z-score is 2.86 (active).

On to GGUUUUGGCGGAUACUAAGTT against Plin3, for which the z-score was -0.24 (inactive).

Consider GUGAACAACAUCCAAGCGATT against Dhrs7c, for which the z-score is 0.183 (inactive).

Take GCUAUGUGUUGAUUUAAAGTT against Pdk1: the z-score was 0.422 (inactive).

Consider GGAUAUGCUCUCUUGGCUCTT against Ctsk, for which the z-score was -2.07 (active).

With GGUACAUCUAUUUCUUGUUTT against Ncam2, the z-score is -1.2 (inactive).

As for CCAUGAAGAACAAGAAAACTT against 1700010D01Rik, the z-score was 0.239 (inactive).

With CCAUUGUACAGAAAAACACTT against Abhd18, the z-score is 0.41 (inactive).

Regarding GGCAUGAUGUUCAUGGAUATT against Nup62, the z-score is -2.04 (active).

For the sequence GCUAUGUGAAUUUGUAUGATT against Parp11, the z-score is 0.398 (inactive).

In the case of CCGUCCAUUGCACUGGAUATT against Arntl2, the z-score was 0.024 (inactive).

Regarding GGAGUUUGUUAAUUUCGCATT against Rundc3a, the z-score is 0.612 (inactive).

For the sequence GCUUGACCUUUUUACUCCUTT against Siglece, the z-score was 0.262 (inactive).

With GGGAGAAUUGUAGAUUAUUTT against Myo10, the z-score was 0.475 (inactive).

As for CCAAAUCUGGUGUGAUUCATT against Arhgef4, the z-score is -0.923 (inactive).

On to GCAAUCAUUGAAUCCACUCTT against Spag9, for which the z-score was 2.16 (active).

For GCAUUGUCAUGAUACAACATT against Fem1b, the z-score is 0.793 (inactive).

For the sequence GGAUGAUUAUUGGAGCUAUTT against Vtn, the z-score was 0.128 (inactive).

CGGAAGAAGUUAUUUAGAATT against 1700006J14Rik: the z-score was 0.87 (inactive).

Turning to GUUACUACAACAGCUACUATT against Krtap19-4, the z-score was -2.37 (active).

For the sequence GGCCCAUUGUUUGAGCCCATT against A530013C23Rik, the z-score was -0.961 (inactive).

For GGGCAAUCGACUGAGAAUUTT against Lingo4, the z-score is -0.0246 (inactive).

As for GGUUCUGACCACCUACAUATT against Htr3a, the z-score is -1.62 (inactive).

Turning to GGAUCAAGGAGGAUUUCAATT against Tprg, the z-score is 2.38 (active).

For GGAAACAAGGAUAUUCUUUTT against Fanca, the z-score is 0.859 (inactive).

Regarding GGAAUAGGAGCAAGUGUACTT against 9930021J03Rik, the z-score is 1.03 (inactive).

For GGAGCAUCUCUCCAGAUUGTT against Igsf9, the z-score was 0.567 (inactive).

Take GGAGGACCAUUGUAAGUAGTT against 9930022D16Rik: the z-score is 2.17 (active).

Turning to GGUAGGAGGUAUUUCCCACTT against Shisa5, the z-score was 0.197 (inactive).

GGAUUCAAAGCUUCCUUUATT against Eras: the z-score is 0.115 (inactive).

With GGUCUUCGAAACACAGCUGTT against Exoc3l2, the z-score was -0.402 (inactive).

As for GGAAAAAAAAGUCUUCCUATT against Ttll6, the z-score was -0.0777 (inactive).

As for GGAAACAAAUGAGUGCCUGTT against Bloc1s5, the z-score is 2.02 (active).

With GGAUAUACAAGCACAAACUTT against Gjc3, the z-score is 0.432 (inactive).

Turning to GCCCGCCUAUUUGAAAGCATT against Zfp740, the z-score was 0.839 (inactive).

In the case of CGCACAAAGGAUUUUUGUATT against Epha7, the z-score is -0.064 (inactive).

In the case of GCACAACAUCCCAGAUAAATT against Ankrd55, the z-score is 0.338 (inactive).

For the sequence GGAACAGAUGGGUGUGAAATT against Wnt2b, the z-score was -0.0195 (inactive).

In the case of GGAGCUGUAUGACCAUGCCTT against Rab25, the z-score was -2.03 (active).

On to GGUGGAUUCUAUUAAAUGCTT against Gm14461, for which the z-score was 0.462 (inactive).

In the case of GGUGGAUGAAGAGUAUAAGTT against Phka2, the z-score is 0.338 (inactive).

GGGAUUUGCCAAAGAAUAGTT against AI597479: the z-score is 0.875 (inactive).

Turning to CCUUGAUUGAGCCUGACUUTT against Hook2, the z-score was 0.543 (inactive).

UACCCAUUGUCAAGUUGGATT against Grm4: the z-score was -0.634 (inactive).

Regarding CCUUUAACUUUCUCCUACCTT against Nfkbid, the z-score was 3.45 (active).

For GGGUAGUUAUGACUAAAUUTT against Etl4, the z-score was 1.31 (inactive).

With GGUCAUUCAAGAGAUACUATT against Dennd10, the z-score was -0.65 (inactive).

For GGAUCCUGAAAUCAAAACUTT against Mbl1, the z-score was -0.316 (inactive).

In the case of GGCAGGAUAUGUAUUCUGATT against Tmem121b, the z-score is 1.15 (inactive).

GGUUAUCCGUGGUAACCAUTT against Taok3: the z-score is 0.78 (inactive).

For the sequence CGUAUAAUAACUCCUUAUCTT against Hoxa1, the z-score is 2.17 (active).

For GGACCUAUACAAGGGAGGUTT against Il1f10, the z-score is 1.17 (inactive).

On to GCUGACAAAACUGCUAAACTT against Ctnnb1, for which the z-score was 0.948 (inactive).

With GGGCCUUCUGAUUUAAAAGTT against Slc43a3, the z-score was -1.01 (inactive).

Consider CCAGUUGUGUGAAUUAUGUTT against Psmd2, for which the z-score was -2 (inactive).

As to GUUUUGGAUUCCUCUGUCATT against Olfr1097, the z-score is -1.69 (inactive).

As to GGACUGUCCUCCAAUUUGCTT against Nat8f3, the z-score is -2.6 (active).

GGUAUACAGGAUGUUAAGGTT against Pdlim4: the z-score is 0.889 (inactive).

As to CCAUUCCUUAAAAGAGCAUTT against Lce1g, the z-score is 1.07 (inactive).

For the sequence CCAUAAAUCACUCAGUUUGTT against Adad1, the z-score was 0.222 (inactive).

Consider GGCAAGAUCCACAAUGAUGTT against Lgals2, for which the z-score is -0.996 (inactive).

In the case of UUUGCUGUCCUUUCUUUCATT against Olfr122, the z-score is -1.84 (inactive).

In the case of GGCUCAUGGAAAACUCUAUTT against Hspa9, the z-score was 2.24 (active).

Regarding CGAGCAUAAAAGUUAUGUGTT against Chaf1b, the z-score is 1.07 (inactive).

In the case of “CCUGAAGCCUCAAUACACATT against Ugt1a1”, the z-score was 0.967 (inactive).

Regarding GGAAUGUUAACAAAGAGCATT against Sgcb, the z-score is 0.8 (inactive).

For UGUGACUAUUGUUACUGUGTT against Olfr1512, the z-score is -1.06 (inactive).

As to GCUGCUUUGGGCACAAGAUTT against Nppb, the z-score is 0.428 (inactive).

Take GGCCAUAUUAAGUAUGGAGTT against Fam118a: the z-score was -0.34 (inactive).

Take “GGACAUAAUCAAAGACAUCTT against Ddc”: the z-score was 1.15 (inactive).

CGAGCUCAGGCCUAUUAAATT against Cdh12: the z-score is 3.39 (active).

Consider GUUCCCGUUCUACGAGAAGTT against Foxl2, for which the z-score was 1.22 (inactive).

For the sequence GGAUUCCUGAUUUCUUCAUTT against Snip1, the z-score was 0.915 (inactive).

Take GCCUCUAUCUGUACUCUGGTT against Pdk2: the z-score was -0.944 (inactive).

In the case of GGAACCAAGCCAUGAUUUUTT against Mrgprb2, the z-score is 0.646 (inactive).

As to GGUGAACCUCAAUAAUAUCTT against Tmod4, the z-score is 0.274 (inactive).

Take CCUUCAUUGUGAUUGACAUTT against Ptpn11: the z-score is -0.55 (inactive).

With GGAGUUGAGGUGAUUAUCUTT against Olfr1222, the z-score is -2.33 (active).

In the case of CGUGGUCAGCGAGAGAGAATT against Sohlh1, the z-score was 1.19 (inactive).

Take GGACCUCCCACAGUGUUAUTT against Enpp2: the z-score was -0.574 (inactive).

In the case of GGACAAUCCGAACAUCAAATT against Sval1, the z-score was -0.403 (inactive).

GGAAAAAAAAAAGCAGUGATT against Phactr4: the z-score was 0.662 (inactive).

Regarding GCUUGCUUAUGGCCUAUUATT against Ucma, the z-score was -2.05 (active).

Take CGUGUUUAGGAAAAAUUGUTT against 2510039O18Rik: the z-score is -0.398 (inactive).

Regarding GGAUAUUCUUCUUAAGCAGTT against Agbl5, the z-score was -0.168 (inactive).

As for GGUACUUCCUACCUAACAGTT against Nipa1, the z-score was -0.235 (inactive).

As to GCUAAAGUGAGCAGCGGGATT against Gipc3, the z-score is 0.218 (inactive).

Take GGGUUUUAGAAUGAAAUACTT against Emc6: the z-score is 2.35 (active).

As to CCUUCUACCUCACCUUACGTT against Tmem186, the z-score was -1.23 (inactive).

With GUACCUCAGAGCUCUGCAUTT against Helt, the z-score is -0.292 (inactive).

With GGCUCACACUCCUGUUAAUTT against Fam20c, the z-score is -1.02 (inactive).

On to GGAAUCAAAGGUCAAGCCATT against Rnf181, for which the z-score is 2.17 (active).

On to CCCAGUAAUAUGAAAAGAGTT against Gucy2f, for which the z-score is -0.408 (inactive).

As to CGUGAUCGUGCGUUCCAACTT against Chrnb4, the z-score is 3.11 (active).

With “GGAAUAUCAGAAUACCAUCTT against Cnpy4”, the z-score was 0.89 (inactive).

Consider GGACAAAAGCAAAGAAAAGTT against R3hdm2, for which the z-score is -0.822 (inactive).

With GGAAUAUCCCAACAUCUGUTT against Upp1, the z-score was -0.899 (inactive).

As for GGAUGGGAAGGUGAUUGUCTT against Gnb5, the z-score is 1 (inactive).

Turning to GGGCCAGAGUCAGAAAAGGTT against Ebp, the z-score was 1.98 (inactive).

Values taken from PubChem BioAssay AID1508600 (Functional Genomics Laboratory (NCATS/FGL), 2020).
